Records with an inconclusive call do not appear. Active and inactive are the calls of the source. How the source made its calls, unless noted: active means hit-call score of the fitted dose curve at least 0.9, where 1 is the maximum; inactive means score below 0.9.
Key:
[1] = ATG_TAL_CIS: Attagene CIS-FACTORIAL HepG2 Assay for human TAL Basal Promoter (AID 2282966); details: HepG2 Attagene cis-factorial TAL promoter reporter; actives raise or lower the signal;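 further: background control endpoint measuring basal TAL promoter reporter mRNA not a specific factor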
Summary of the method: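 HepG2 cells transiently transfected with multiplexed cis-promoter reporter units, dosed 24 h. Reporter mRNA quantified by RT-PCR, 6-FAM labelling, HpaI digestion and capillary electrophoresis; TAL basal promoter serves as background control, fitted bidirectionally versus DMSO.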

[2] = ATG_TGFb_CIS: Attagene CIS-FACTORIAL HepG2 Assay for human Transforming Growth Factor (TGF) (AID 2282967); details: HepG2 Attagene CIS TGFb reporter, mRNA transcription; actives raise or lower the signal
Summary of the method: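 Liver HepG2 line, cis-factorial reporter panel, 24 h dosing. Quantitation: RT-PCR products labeled with 6-FAM, cut with HpaI, resolved by capillary electrophoresis; DMSO-referenced bidirectional analysis.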

[3] = ATG_VDRE_CIS: Attagene CIS-FACTORIAL HepG2 Assay for human Vitamin D Receptor Element (VDRE) (AID 2282968); details: HepG2 VDRE cis-reporter transcription, actives raise or lower the signal
Summary of the method: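 Reporter mRNA induction, quantified by capillary electrophoresis of fluorescently labelled RT-PCR products, was read 24 h after dosing HepG2 cells carrying transiently transfected cis-regulated reporter units; gain or loss relative to DMSO.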

[4] = molecular target: X-box-binding protein 1 (Homo sapiens) (UniProt P17861); assay: ATG_Xbp1_CIS: Attagene CIS-FACTORIAL HepG2 Assay for human X-box Binding Protein 1 (XBP1) (AID 2282972); details: HepG2 XBP1 cis-element reporter, Attagene multiplex; actives raise or lower the signal
Chain of X-box-binding protein 1 (Homo sapiens) (P17861 whole entry, looked up): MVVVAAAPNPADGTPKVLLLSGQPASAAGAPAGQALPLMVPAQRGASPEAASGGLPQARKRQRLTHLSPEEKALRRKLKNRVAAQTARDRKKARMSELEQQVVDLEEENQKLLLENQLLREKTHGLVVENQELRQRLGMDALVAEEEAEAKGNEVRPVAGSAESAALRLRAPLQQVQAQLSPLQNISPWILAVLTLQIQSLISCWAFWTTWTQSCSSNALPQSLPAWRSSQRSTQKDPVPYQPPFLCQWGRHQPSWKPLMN
Summary of the method: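 HepG2 cells transiently transfected with cis-regulated multiple reporter transcription units; endogenous transcription factor activity measured 24 hours after chemical dosing. Reporter mRNA quantified by RT-PCR, 6-FAM primer extension, HpaI digestion and capillary electrophoresis; bidirectional fitting versus DMSO.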

[5] = ATG_GAL4_TRANS: Attagene TRANS-FACTORIAL HepG2 Assay for GAL4 (Internal Marker) (AID 2282976; active means hit-call score of the fitted dose curve at least 0.9, where 1 is the maximum); details: HepG2 Attagene TRANS GAL4 internal marker reporter
Summary of the method: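 Background-control readout: GAL4-UAS reporter transcript in transiently transfected HepG2 cells after 24 h compound exposure. Measured by RT-PCR, 6-FAM primer extension, HpaI digest and capillary electrophoresis; gain-of-signal fit versus DMSO.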

[6] = molecular target: Glucocorticoid receptor (Homo sapiens) (UniProt P04150); assay: ATG_GR_TRANS: Attagene TRANS-FACTORIAL HepG2 Assay for human Glucocorticoid Receptor (GR) (AID 2282978; active means hit-call score of the fitted dose curve at least 0.9, where 1 is the maximum;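 further: activators score as hits since higher reporter transcript over DMSO is fitted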); details: HepG2 Attagene TRANS GR reporter, mRNA transcription
Chain of Glucocorticoid receptor (Homo sapiens) (P04150 whole entry, looked up, the tested form may be a part): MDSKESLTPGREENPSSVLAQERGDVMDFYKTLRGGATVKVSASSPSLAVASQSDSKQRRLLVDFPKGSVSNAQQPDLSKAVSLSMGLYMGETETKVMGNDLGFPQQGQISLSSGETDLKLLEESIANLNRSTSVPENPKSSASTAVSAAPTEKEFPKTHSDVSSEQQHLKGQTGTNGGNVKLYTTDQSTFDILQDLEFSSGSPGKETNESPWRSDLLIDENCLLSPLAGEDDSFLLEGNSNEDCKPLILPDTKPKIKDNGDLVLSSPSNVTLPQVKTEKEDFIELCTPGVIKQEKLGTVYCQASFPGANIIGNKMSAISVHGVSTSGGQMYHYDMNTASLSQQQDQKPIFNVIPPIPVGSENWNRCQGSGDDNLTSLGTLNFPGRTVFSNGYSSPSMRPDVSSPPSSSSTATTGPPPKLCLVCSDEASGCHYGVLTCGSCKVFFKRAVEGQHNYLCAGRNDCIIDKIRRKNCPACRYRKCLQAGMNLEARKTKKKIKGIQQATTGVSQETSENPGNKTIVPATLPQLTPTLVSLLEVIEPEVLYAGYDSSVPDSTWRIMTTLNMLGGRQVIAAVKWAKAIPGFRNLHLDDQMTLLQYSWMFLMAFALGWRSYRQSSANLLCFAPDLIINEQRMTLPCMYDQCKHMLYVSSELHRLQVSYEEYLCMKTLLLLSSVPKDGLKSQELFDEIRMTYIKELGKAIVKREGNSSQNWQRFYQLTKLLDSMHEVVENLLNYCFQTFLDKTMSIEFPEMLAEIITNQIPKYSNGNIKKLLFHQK
Summary of the method: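 Exogenous NR-GAL4 fusion activity was assessed through induced GAL4-UAS reporter transcripts in transfected human HepG2 cells, quantified after 24 h by RT-PCR and fluorescent capillary electrophoresis with DMSO as baseline.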

[7] = molecular target: Bile acid receptor (Homo sapiens) (UniProt Q96RI1); assay: ATG_FXR_TRANS: Attagene TRANS-FACTORIAL HepG2 Assay for Farnesoid X Receptor (FXR) (AID 2282979; active means hit-call score of the fitted dose curve at least 0.9, where 1 is the maximum;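 further: hits raise reporter mRNA above DMSO so AC50 marks FXR activation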); details: HepG2 Attagene TRANS FXR-GAL4 reporter transcription
Chain of Bile acid receptor (Homo sapiens) (Q96RI1 whole entry, looked up, the tested form may be a part): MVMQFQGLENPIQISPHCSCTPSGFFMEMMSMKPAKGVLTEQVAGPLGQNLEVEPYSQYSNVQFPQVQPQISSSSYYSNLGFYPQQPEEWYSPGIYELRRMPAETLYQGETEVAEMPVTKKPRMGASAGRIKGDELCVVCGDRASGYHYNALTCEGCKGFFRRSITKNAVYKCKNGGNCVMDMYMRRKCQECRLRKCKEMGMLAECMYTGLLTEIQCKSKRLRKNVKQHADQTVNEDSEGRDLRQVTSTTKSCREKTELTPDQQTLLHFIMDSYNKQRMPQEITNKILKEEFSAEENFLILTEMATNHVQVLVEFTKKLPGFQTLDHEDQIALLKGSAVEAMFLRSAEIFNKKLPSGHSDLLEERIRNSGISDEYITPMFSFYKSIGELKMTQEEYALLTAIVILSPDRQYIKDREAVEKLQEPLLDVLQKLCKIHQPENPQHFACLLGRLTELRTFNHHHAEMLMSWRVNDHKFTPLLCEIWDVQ
Summary of the method: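 HepG2 cells were transiently transfected with GAL4-UAS reporters driven by chimeric NR-Gal4 proteins and dosed for 24 h. Reporter mRNA was quantified by RT-PCR, fluorescent labelling, HpaI digestion and capillary electrophoresis, with gain of signal scored versus DMSO.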

[8] = molecular target: Oxysterols receptor LXR-beta (Homo sapiens) (UniProt P55055); assay: ATG_LXRb_TRANS: Attagene TRANS-FACTORIAL HepG2 Assay for human Liver X Receptor beta (LXRb) (AID 2282981; active means hit-call score of the fitted dose curve at least 0.9, where 1 is the maximum); details: HepG2 Attagene TRANS GAL4-LXRb reporter, mRNA
Chain of Oxysterols receptor LXR-beta (Homo sapiens) (P55055 whole entry, looked up, the tested form may be a part): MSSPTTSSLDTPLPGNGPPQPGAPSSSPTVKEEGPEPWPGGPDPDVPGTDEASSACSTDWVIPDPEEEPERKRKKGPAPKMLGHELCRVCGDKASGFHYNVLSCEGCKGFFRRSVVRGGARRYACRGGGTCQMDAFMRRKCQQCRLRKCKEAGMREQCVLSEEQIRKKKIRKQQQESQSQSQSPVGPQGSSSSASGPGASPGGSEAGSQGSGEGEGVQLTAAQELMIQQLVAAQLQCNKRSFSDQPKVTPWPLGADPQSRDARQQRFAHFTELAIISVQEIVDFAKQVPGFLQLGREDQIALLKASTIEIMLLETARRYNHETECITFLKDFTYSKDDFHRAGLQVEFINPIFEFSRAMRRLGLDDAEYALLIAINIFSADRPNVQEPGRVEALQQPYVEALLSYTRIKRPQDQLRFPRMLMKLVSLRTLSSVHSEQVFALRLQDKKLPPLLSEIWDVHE
Summary of the method: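 Transient transfection HepG2 (multiplexed RTUs, GAL4-UAS); NR-Gal4 chimera; 24 h exposure; RNA → RT-PCR → 6-FAM primer extension → HpaI → CE; increase vs DMSO.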

[9] = molecular target: Hepatocyte nuclear factor 4-alpha (Homo sapiens) (UniProt P41235); assay: ATG_HNF4a_TRANS: Attagene TRANS-FACTORIAL HepG2 Assay for human Hepatocyte Nuclear Factor 4 alpha (HNF4a) (AID 2282982; active means hit-call score of the fitted dose curve at least 0.9, where 1 is the maximum); details: HepG2 HNF4a transactivation reporter, mRNA readout
Chain of Hepatocyte nuclear factor 4-alpha (Homo sapiens) (P41235 whole entry, looked up, the tested form may be a part): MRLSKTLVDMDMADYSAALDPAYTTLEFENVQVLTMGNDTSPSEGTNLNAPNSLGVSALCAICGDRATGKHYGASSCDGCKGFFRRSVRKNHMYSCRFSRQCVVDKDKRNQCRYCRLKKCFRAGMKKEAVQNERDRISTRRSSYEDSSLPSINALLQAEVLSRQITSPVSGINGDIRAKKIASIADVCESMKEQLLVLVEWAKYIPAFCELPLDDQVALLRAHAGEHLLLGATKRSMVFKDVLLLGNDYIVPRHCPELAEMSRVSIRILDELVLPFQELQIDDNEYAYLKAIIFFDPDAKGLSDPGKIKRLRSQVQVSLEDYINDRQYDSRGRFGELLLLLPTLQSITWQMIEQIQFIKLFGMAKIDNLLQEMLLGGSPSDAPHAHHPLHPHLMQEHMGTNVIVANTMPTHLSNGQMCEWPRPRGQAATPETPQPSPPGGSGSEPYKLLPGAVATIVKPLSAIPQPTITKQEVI
Summary of the method: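 Readout is fluorescent reporter-transcript fragments resolved by capillary electrophoresis after RT-PCR from HepG2 cells dosed for 24 h. Cells carried transfected GAL4-UAS reporter constructs measuring exogenous NR-GAL4 chimera activity; DMSO served as baseline.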

[10] = ATG_M_06_TRANS: Attagene TRANS-FACTORIAL HepG2 Assay for M06 Transcription Factor (Internal Marker) (AID 2282983; active means hit-call score of the fitted dose curve at least 0.9, where 1 is the maximum;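 further: reporter transcript level by RT-PCR then capillary electrophoresis fluorescence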); details: HepG2 Attagene TRANS M06 internal marker reporter
Summary of the method: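 HepG2 cells transiently transfected with GAL4-UAS multiple reporter units, dosed 24 h. Reporter RNA reverse-transcribed, PCR-amplified, 6-FAM-labeled, HpaI-digested and quantified by capillary electrophoresis; this internal-marker signal fitted upward relative to DMSO.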

[11] = molecular target: Transcriptional activator Myb (Homo sapiens) (UniProt P10242); assay: ATG_Myb_CIS: Attagene CIS-FACTORIAL HepG2 Assay for human Myeloblastosis (Myb) Proto-Oncogene Transcription Factor (AID 2282986); details: HepG2 Attagene CIS-FACTORIAL Myb reporter transcription; actives raise or lower the signal
Chain of Transcriptional activator Myb (Homo sapiens) (P10242 whole entry, looked up): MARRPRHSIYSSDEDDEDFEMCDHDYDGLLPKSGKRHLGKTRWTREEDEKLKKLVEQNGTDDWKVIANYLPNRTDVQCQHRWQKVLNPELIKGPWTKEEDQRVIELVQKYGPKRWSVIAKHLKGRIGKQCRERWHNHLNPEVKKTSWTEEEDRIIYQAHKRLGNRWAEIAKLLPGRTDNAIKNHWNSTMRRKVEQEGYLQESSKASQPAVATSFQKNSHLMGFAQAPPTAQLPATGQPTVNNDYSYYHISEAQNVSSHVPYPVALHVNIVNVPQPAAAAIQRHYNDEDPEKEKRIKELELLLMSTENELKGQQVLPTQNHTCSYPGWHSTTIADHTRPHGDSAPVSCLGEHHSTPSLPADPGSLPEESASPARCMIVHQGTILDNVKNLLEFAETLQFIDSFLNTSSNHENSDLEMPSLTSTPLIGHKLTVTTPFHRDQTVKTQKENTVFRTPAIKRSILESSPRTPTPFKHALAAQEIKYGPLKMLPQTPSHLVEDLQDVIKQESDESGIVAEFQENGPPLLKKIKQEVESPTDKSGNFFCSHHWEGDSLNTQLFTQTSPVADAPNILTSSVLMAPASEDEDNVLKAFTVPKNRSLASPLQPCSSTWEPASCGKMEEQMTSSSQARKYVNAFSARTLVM
Summary of the method: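 In this HepG2 transient-transfection format, cis-regulated reporter mRNA is quantified 24 h post-dosing by RT-PCR with capillary electrophoresis, fitted bidirectionally to DMSO baseline.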

[12] = molecular target: Nuclear respiratory factor 1 (Homo sapiens) (UniProt Q16656); assay: ATG_NRF1_CIS: Attagene CIS-FACTORIAL HepG2 Assay for human Nuclear Respiratory Factor 1 (NRF1) Orphan Gene (AID 2282987); details: HepG2 NRF1 cis-element reporter, Attagene multiplex; actives raise or lower the signal
Chain of Nuclear respiratory factor 1 (Homo sapiens) (Q16656 whole entry, looked up): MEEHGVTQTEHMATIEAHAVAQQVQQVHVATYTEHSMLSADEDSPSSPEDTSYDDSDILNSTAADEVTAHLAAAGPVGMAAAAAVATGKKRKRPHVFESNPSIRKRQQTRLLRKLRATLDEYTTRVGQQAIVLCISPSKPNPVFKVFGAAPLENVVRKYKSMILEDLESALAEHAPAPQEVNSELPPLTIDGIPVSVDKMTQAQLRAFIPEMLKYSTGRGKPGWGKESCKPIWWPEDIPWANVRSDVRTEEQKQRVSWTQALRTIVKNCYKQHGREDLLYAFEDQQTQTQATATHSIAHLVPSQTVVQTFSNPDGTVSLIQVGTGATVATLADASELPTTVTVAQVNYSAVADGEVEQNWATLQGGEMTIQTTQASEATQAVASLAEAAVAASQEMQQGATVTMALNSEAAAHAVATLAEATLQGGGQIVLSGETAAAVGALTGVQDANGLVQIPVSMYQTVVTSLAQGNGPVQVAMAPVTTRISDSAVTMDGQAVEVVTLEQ
Summary of the method: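 Using DMSO as baseline, gain- or loss-of-signal was fitted for reporter mRNA levels in HepG2 cells transiently transfected with cis-regulated reporter units. Samples were taken 24 h after dosing and read by RT-PCR with capillary electrophoresis.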

[13] = ATG_M_32_TRANS: Attagene TRANS-FACTORIAL HepG2 Assay for M32 Transcription Factor (Internal Marker) (AID 2282984; active means hit-call score of the fitted dose curve at least 0.9, where 1 is the maximum); details: HepG2 Attagene TRANS M32 internal marker reporter
Summary of the method: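 Measures reporter mRNA induction in human HepG2 liver cells after 24 h chemical treatment. Transcripts from transiently transfected GAL4-UAS reporter units are amplified, fluorescently labelled and sized by capillary electrophoresis; gain of signal relative to DMSO.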

[14] = molecular target: Nuclear receptor subfamily 4 group A member 2 (Homo sapiens) (UniProt P43354); assay: ATG_NURR1_TRANS: Attagene TRANS-FACTORIAL HepG2 Assay for human Nuclear Receptor Related Protein 1 (NURR1) (AID 2282985; active means hit-call score of the fitted dose curve at least 0.9, where 1 is the maximum); details: HepG2 Attagene TRANS reporter, mRNA readout
Chain of Nuclear receptor subfamily 4 group A member 2 (Homo sapiens) (P43354 whole entry, looked up, the tested form may be a part): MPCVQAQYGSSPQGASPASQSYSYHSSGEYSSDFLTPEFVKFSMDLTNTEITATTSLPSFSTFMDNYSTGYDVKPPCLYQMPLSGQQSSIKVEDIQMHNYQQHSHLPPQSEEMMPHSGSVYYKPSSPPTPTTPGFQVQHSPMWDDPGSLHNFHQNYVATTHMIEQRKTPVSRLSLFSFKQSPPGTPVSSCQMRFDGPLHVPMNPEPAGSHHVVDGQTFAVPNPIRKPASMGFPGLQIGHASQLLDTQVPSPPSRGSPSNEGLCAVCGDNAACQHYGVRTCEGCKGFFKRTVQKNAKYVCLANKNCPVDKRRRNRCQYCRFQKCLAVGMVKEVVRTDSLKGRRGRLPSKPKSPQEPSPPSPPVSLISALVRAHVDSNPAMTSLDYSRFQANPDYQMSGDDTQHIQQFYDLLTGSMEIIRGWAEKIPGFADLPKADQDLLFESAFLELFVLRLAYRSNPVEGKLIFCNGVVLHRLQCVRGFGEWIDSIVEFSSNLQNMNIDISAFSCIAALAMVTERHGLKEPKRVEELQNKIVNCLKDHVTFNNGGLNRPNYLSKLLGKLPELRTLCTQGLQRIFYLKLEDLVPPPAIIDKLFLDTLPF
Summary of the method: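 Transient transfection of HepG2, human liver cells, with multiple GAL4-UAS reporter transcription units. Cells dosed 24 h, RNA isolated, reverse-transcribed, PCR-amplified, FAM-labelled, HpaI-digested, sized by capillary electrophoresis. DMSO served as negative control.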

[15] = molecular target: Estrogen-related receptor gamma (Homo sapiens) (UniProt P62508); assay: ATG_ERRg_TRANS: Attagene TRANS-FACTORIAL HepG2 Assay for human Estrogen-Related Receptor gamma (ERRg) (AID 2282977; active means hit-call score of the fitted dose curve at least 0.9, where 1 is the maximum;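 further: hits increase reporter signal over DMSO so potencies reflect activators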); details: HepG2 Attagene TRANS reporter, ERRg transactivation
Summary of the method: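 Transfect HepG2 with multiple GAL4-UAS reporter transcription units; dose chemicals 24 h; isolate RNA, reverse-transcribe with oligo(dT), PCR-amplify, label with 6-FAM, digest with HpaI; size fragments by capillary electrophoresis. DMSO serves as negative control.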

[16] = molecular target: Oxysterols receptor LXR-alpha (Homo sapiens) (UniProt Q13133); assay: ATG_LXRa_TRANS: Attagene TRANS-FACTORIAL HepG2 Assay for human Liver X Receptor alpha (LXRa) (AID 2282980; active means hit-call score of the fitted dose curve at least 0.9, where 1 is the maximum); details: HepG2 Attagene TRANS reporter, LXRa transactivation
Chain of Oxysterols receptor LXR-alpha (Homo sapiens) (Q13133 whole entry, looked up, the tested form may be a part): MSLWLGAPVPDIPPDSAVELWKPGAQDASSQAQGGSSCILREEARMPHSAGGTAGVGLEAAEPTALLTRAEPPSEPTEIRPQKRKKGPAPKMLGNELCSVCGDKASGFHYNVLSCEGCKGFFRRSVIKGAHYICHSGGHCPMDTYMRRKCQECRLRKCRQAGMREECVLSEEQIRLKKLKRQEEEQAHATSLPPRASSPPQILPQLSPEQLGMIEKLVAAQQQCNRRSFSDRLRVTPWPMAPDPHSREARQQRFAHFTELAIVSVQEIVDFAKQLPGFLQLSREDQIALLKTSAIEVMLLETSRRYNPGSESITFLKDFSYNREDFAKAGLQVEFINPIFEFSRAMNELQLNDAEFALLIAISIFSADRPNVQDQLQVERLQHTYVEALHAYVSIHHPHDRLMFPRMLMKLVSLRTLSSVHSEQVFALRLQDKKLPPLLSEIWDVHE
Summary of the method: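 HepG2 cells transiently transfected with GAL4-UAS reporter units for chimeric NR-Gal4 proteins, exposed to chemicals for 24 h. Reporter mRNA quantified by RT-PCR and capillary electrophoresis; gain of signal fitted relative to DMSO.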

Measured: AC50

CCOc1nc(F)cc2nc(S(=O)(=O)Nc3c(Cl)cccc3C(=O)OC)nn12
active: [3] 16.6 µM
inactive: [1] | [2] | [4] | [5] | [6] | [7] | [8] | [9] | [10] | [11] | [12]

CCCC(C)CCC(C)=O (stereo not drawn)
inactive: [1] | [2] | [3] | [4] | [5] | [9] | [10] | [11]

O=C1C=CC(=O)O1
inactive: [1] | [2] | [3] | [4] | [7] | [9] | [10] | [13] | [11] | [12]

CCCCCC/C=C\CCCCCCCC(=O)O
inactive: [1] | [2] | [3] | [4] | [5] | [7] | [9] | [10] | [14] | [11] | [12]

O=P(O)(O)Oc1ccccc1
inactive: [1] | [2] | [3] | [4] | [6] | [7] | [8] | [10] | [11] | [12]

O=C(O)c1cc2ccccc2nc1C(=O)O
inactive: [1] | [2] | [3] | [4] | [9] | [10] | [14] | [11] | [12]

O=C1Nc2ccccc2C1(c1ccc(O)cc1)c1ccc(O)cc1
active: [3] 17.8 µM | [4] 48.8 µM | [7] 10.5 µM
inactive: [1] | [2] | [6] | [8] | [10] | [13] | [11] | [12]

c1ccc(-c2ccccn2)nc1
inactive: [1] | [2] | [3] | [4] | [15] | [16] | [8] | [9] | [10] | [14] | [11] | [12]
